Drawing on PubChem BioAssay, this text covers composite z-score and z-score for 5 compounds.

Assay [1] is described as follows: small molecules captured by biotinylated probe aFSTL3 – biochemical, small-molecule microarray, fluorescence 635/667, stem cell growth factor project, primary screen (AID 1064).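 Note: measures binding of the biotinylated anti-FSTL3 antibody to printed compounds.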 Conditions: higher = more signal.
Assay [2] is described as follows: binders from COS7 lysate, DM2A8 probe, primary screen, torsin A project, cell lysate, small-molecule microarray, fluorescence 635/667 (AID 1065). To be noted: higher = more signal, COS7 lysate expressing mutant human TOR1A.
A short description of assay [3]: small molecules captured by biotinylated probe aFGF2 – biochemical, small-molecule microarray, fluorescence 635/667, stem cell growth factor project, primary screen (AID 1067).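 Note: measures binding of biotinylated aFGF2 protein to printed compounds on slides; z-score merges feature fluorescence and signal-to-noise across triplicate slides.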 To be noted: higher = more signal.
A short description of assay [4]: small molecules captured by biotinylated probe aFGF10 – biochemical, small-molecule microarray, fluorescence 635/667, stem cell growth factor project, primary screen (AID 1071).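 Note: score merges 667 nm spot intensity and signal to noise from triplicate slides.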 Conditions: higher = more signal.
Assay [5] has as its target Neurogenic locus notch homolog protein 2 (Homo sapiens) (UniProt Q04721). In words: small molecules binding Notch2 protein – biochemical, small-molecule microarray, 635 nm fluorescence, stem cell growth factors, primary screen (AID 1073). To be noted: higher = more signal.
Assay [6] addresses Pro-neuregulin-1, membrane-bound isoform (Homo sapiens) (UniProt Q02297). Briefly: small molecules binding neuregulin-1 protein – biochemical, small-molecule microarray, fluorescence 635/667, psychiatric disease protein project, primary screen (AID 1075).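 Note: score combines 667 nm spot fluorescence with signal to noise.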 To be noted: NRG1 binding, 635 nm fluorescence, higher = more signal.
The subject of assay [7] is Neuregulin-1 EGF-like domain. Briefly: small molecules binding NRG1 EGF domain – biochemical, small-molecule microarray, 635 nm fluorescence, primary screen (AID 1081).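 Note: binding of the protein to compounds printed on small-molecule microarray slides.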 Conditions: higher = more signal.
Assay [8] in a line: FRG1 expression reporter modulators in myotubes – cell-based, C2C12 myotubes, firefly/Renilla luciferase, luminescence, FRG1 inhibition for FSHD, primary screen (AID 1084). Conditions: FRG1 promoter luciferase, higher = more signal, called active from +8 up or from −8 down.
A short description of assay [9]: small molecules captured by biotinylated probe aFST – biochemical, small-molecule microarray, fluorescence 635/667, stem cell growth factor project, primary screen (AID 1086).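 Note: score merges 667 nm fluorescence with signal-to-noise of each printed compound spot.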 Conditions: higher = more signal.
A short description of assay [10]: binders of probe aHhip on microarray, primary screen, stem cell growth factor project, biochemical, small-molecule microarray, fluorescence 635/667 (AID 1087).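 Note: score merges spot fluorescence at 667nm with spot signal to noise ratio.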 To be noted: higher = more signal.
Assay [11] concerns PRMT1 (protein arginine N-methyltransferase 1). In words: small molecules binding arginine methyltransferase PRMT1 – biochemical, small-molecule microarray, 635 nm fluorescence, primary screen (AID 1088).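 Note: binding of Prmt1 protein to compounds spotted on small-molecule microarray slides.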 Conditions: higher = more signal.
Assay [12] can be described thus: growth effects on S. cerevisiae YJM789 – YJM789 clinical isolate, OD600, 24 h, basal, primary screen (AID 1089).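 Note: growth of clinical yeast isolate S. cerevisiae YJM 789 seeded 1000 cells per well; test concentration not given here.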 To be noted: higher = more signal, called active from +8 up or from −8 down.
Assay [13] in a line: S. pombe growth modifiers, basal conditions – strain 972, OD600, 24 h, no modulator, primary screen (AID 1090).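 Note: basal condition with compound alone and no growth modifier present; test concentration not given here.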 Conditions: S. pombe 972 growth, higher = more signal, called active from +8 up or from −8 down.
The nature of assay [14]: budding yeast growth modifiers under rapamycin – strain BY4716, OD600, 96 h, primary screen (AID 1091). Note: test concentration not given here. Conditions: S. cerevisiae BY4716 + rapamycin, higher = more signal, called active from +8 up or from −8 down.
Assay [15] deals with Torsin-1A-interacting protein 2 (Homo sapiens) (UniProt Q8NFQ8). Briefly: small molecules binding lysate-expressed LULL1 – cell lysate, human LULL1 lysate, 635/667 nm fluorescence, primary screen (AID 1092).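 Note: score merges per-feature 667 nm fluorescence with signal-to-noise.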 Conditions: small-molecule microarray, hLULL1 lysate binding, 635 nm fluorescence; higher = more signal.
Assay [16] in a line: optical density change of DRC41 E. coli – strain DRC41, OD650, 24 h, E. coli filamentation project, primary screen (AID 1093).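 Note: MC1000 strain lacking acrAB efflux and sulA so SOS filamentation is blocked; test concentration not given here.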 To be noted: E. coli DRC41 growth, higher = more signal, called active from +8 up or from −8 down.
Assay [17] can be described thus: probe aLefty2 binding to arrayed compounds – biochemical, biotinylated probe, 635/667 nm fluorescence, primary screen (AID 1094).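 Note: score merges spot fluorescence near 667 nm with spot signal-to-noise ratio.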 Conditions: small-molecule microarray, higher = more signal.
For assay [18], the system named is Noggin (protein binding on small-molecule microarray). In words: small molecules binding Noggin protein – biochemical, 635/667 nm fluorescence, primary screen (AID 1095).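 Note: score merges 667 nm feature fluorescence with signal to noise over triplicate slides.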 To be noted: 635 nm fluorescence, higher = more signal.
Assay [19] has as its target Neurogenic locus notch homolog protein 3 (Homo sapiens) (UniProt Q9UM47). Briefly: small molecules binding NOTCH3 protein – biochemical, 635/667 nm fluorescence, primary screen (AID 1096). Conditions: small-molecule microarray, 635 nm fluorescence, higher = more signal.
Assay [20] in a line: probe aEGFR binding to arrayed compounds – biochemical, biotinylated probe, 635/667 nm fluorescence, primary screen (AID 1097).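 Note: probe is a biotinylated anti-EGFR antibody binding compounds printed on slides; score combines fluorescence near 667 nm and signal to noise of each spot.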 To be noted: small-molecule microarray, higher = more signal.

The source made the active and inactive calls.

Neurogenic locus notch homolog protein 3 (Homo sapiens), sequence (Q9UM47 whole entry, looked up): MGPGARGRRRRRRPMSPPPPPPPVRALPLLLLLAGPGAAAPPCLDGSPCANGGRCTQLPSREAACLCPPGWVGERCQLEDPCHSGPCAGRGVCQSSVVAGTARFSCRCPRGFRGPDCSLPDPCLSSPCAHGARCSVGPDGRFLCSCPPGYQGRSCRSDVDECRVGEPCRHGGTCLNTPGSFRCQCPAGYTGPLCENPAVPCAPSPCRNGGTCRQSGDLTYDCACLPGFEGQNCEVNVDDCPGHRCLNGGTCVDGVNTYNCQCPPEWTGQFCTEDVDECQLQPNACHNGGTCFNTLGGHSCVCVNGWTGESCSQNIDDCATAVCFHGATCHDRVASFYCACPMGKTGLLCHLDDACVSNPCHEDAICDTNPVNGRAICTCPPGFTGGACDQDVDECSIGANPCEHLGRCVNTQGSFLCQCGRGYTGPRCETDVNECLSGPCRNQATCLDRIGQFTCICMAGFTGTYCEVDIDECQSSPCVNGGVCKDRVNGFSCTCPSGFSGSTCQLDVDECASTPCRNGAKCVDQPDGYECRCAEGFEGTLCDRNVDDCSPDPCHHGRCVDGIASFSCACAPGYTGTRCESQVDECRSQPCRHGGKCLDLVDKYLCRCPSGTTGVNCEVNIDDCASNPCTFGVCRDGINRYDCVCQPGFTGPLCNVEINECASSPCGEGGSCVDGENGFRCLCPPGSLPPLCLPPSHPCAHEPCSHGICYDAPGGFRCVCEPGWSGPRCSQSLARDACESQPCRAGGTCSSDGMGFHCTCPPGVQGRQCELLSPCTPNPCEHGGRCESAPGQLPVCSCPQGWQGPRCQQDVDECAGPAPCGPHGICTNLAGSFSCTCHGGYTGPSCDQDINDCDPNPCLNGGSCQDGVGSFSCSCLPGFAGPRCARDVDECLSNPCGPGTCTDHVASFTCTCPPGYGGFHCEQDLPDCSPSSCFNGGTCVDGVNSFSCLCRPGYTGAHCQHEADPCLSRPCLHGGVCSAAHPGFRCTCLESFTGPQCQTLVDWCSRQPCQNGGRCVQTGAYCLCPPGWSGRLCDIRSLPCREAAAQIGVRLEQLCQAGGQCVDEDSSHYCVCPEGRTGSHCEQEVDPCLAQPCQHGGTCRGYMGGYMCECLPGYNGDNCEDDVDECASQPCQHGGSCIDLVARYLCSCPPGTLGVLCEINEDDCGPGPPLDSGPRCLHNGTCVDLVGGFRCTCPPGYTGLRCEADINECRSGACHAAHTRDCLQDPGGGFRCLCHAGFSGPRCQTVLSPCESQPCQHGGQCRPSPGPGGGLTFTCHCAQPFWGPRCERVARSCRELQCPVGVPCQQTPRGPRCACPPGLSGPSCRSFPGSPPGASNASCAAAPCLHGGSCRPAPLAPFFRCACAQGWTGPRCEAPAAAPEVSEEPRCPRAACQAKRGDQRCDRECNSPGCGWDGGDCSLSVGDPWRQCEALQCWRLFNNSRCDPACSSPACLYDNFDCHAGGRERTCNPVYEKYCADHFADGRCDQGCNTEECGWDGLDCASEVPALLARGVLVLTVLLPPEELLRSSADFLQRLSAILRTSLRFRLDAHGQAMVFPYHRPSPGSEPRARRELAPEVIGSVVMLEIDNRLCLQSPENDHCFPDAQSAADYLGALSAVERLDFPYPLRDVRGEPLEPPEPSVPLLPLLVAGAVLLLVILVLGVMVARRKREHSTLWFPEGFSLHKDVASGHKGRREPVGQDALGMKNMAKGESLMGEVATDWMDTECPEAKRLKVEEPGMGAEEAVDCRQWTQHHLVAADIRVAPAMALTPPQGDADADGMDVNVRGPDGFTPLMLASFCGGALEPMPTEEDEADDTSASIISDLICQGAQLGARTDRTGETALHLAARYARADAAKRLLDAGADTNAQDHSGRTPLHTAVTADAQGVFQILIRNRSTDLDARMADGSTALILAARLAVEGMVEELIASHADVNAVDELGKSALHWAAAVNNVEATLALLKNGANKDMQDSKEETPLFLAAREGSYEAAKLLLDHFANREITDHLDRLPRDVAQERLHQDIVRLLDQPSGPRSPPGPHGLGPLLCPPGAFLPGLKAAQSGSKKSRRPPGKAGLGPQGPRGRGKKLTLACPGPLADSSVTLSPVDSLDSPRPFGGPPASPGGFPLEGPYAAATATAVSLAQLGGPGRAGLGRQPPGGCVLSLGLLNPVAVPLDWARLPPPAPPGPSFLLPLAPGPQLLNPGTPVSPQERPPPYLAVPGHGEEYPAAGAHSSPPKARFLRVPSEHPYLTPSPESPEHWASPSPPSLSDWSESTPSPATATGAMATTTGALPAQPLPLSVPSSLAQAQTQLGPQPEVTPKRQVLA
Pro-neuregulin-1, membrane-bound isoform (Homo sapiens), sequence (Q02297 whole entry, looked up, the tested form may be a part, canonical isoform): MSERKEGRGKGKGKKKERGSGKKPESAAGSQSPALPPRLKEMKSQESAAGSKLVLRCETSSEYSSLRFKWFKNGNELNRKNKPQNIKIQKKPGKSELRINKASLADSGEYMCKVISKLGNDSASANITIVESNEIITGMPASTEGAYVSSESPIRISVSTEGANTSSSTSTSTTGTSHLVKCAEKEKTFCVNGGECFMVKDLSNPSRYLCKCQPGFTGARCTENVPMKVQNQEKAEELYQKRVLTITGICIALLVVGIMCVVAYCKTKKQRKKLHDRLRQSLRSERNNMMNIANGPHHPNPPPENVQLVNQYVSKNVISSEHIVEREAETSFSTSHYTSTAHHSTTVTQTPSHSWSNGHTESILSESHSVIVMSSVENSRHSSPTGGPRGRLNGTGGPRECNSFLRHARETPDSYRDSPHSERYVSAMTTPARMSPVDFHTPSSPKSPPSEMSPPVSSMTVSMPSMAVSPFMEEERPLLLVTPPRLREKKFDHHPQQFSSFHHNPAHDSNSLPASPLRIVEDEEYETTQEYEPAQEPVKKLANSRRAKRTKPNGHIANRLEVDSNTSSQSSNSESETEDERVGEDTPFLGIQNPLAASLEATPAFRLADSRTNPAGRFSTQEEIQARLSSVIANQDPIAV
Torsin-1A-interacting protein 2 (Homo sapiens), sequence (Q8NFQ8 whole entry, looked up): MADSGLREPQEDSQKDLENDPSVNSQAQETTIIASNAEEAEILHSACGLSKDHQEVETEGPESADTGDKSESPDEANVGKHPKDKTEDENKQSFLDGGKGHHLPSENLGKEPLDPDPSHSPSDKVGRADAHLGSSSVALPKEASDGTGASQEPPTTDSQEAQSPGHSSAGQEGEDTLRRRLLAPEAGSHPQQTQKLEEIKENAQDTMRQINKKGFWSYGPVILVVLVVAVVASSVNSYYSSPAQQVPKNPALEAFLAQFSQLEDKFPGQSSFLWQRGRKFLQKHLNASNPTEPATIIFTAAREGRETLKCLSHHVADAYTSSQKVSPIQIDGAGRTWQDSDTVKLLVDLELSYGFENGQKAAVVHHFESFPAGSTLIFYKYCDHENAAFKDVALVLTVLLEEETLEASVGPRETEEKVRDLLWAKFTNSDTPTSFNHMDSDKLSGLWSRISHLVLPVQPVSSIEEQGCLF

As to `COC(=O)[C@@]1(Cc2ccc(OC)cc2)[C@H]2c3cc(C(=O)N4CCCC4)n(CCc4cc5ccccc5[nH]4)c3C[C@H]2CN1C(=O)c1ccccc1`, the composite z-score was 0.649 in assay [1]; 0.115 in assay [2]; 0.194 in [3]; 0.614 in assay [4]; 1.36 in assay [5]; 1.9 in assay [6]. For the same compound, the composite z-score in assay [7] came out at 1.1; in assay [9], 1.71; in [10], 0.363; in assay [11], 0.907; in [15] it was 3.43; in assay [17], 0.507. The results for the composite z-score in assay [18], in [19] and in assay [20] were 0.364, 1.05 and 0.0464, respectively. The z-score in assay [8] is 0.562 (inactive); in assay [12], 0.596 (inactive); in assay [13] it was 2.61 (inactive); in [14], 1.72 (inactive); in assay [16] it was -0.12 (inactive).
With `O=C(N1CCCCC1)[C@@]1(Cc2ccccc2)COC(c2ccc(OCCCO)cc2)=N1`, the composite z-score is 0.771 in [1]; 0.81 in [2]; 0.0661 in [3]; 1.1 in [4]; 1.33 in assay [5]; 1.91 in assay [6]. In addition, the composite z-score was 1.25 in assay [7]; 0.53 in assay [9]; 0.347 in assay [10]; 1.31 in assay [11]; 3.21 in [15]; 0.511 in [17]. The composite z-score is -0.315 in [18], 0.622 in [19] and 0.548 in [20]. The z-score is -2.97 (inactive) in [8]; -0.22 (inactive) in assay [12]; -5.35 (inactive) in assay [13]; 1.58 (inactive) in assay [14]; 1.06 (inactive) in [16].
Turning to `COc1ccc([Si](C)(C)[C@@H]2[C@@H](CCO)O[C@]3(C(=O)N(Cc4cccc(N5C(=O)c6cccc7cccc5c67)c4)c4ccccc43)[C@H]2C)cc1`, the composite z-score in assay [1] is 0.385; in [2] it was -0.106; in assay [3] it was -0.156; in assay [4], 0.691; in [5] it was -0.314; in assay [6], 0.779. Further, the composite z-score in assay [7] is 0.966; in assay [9] it was -0.0576; in assay [10], -0.236; in assay [11], 1.22; in [15], 1.24; in [17] it was -0.0931. The composite z-score is -0.25 in [18], 0.267 in assay [19] and -0.221 in [20]. Further, the z-score in [8] was -0.34 (inactive); in assay [12], 2.2 (inactive); in [13], 2.22 (inactive); in assay [14], 38.9 (active); in assay [16], 0.399 (inactive).
Take `O=C1c2ccccc2[C@](Cc2ccccc2I)(C(=O)NCCN2CCOCC2)[C@H](c2ccc(CO)cc2)N1Cc1ccccc1`: the composite z-score in [1] is -0.0634; in [2] it was 0.783; in [3], -0.0356; in assay [4], 0.699; in [5] it was 1.33; in [6], 1.1. In addition, the composite z-score in assay [7] came out at 1.33; in [9], 0.983; in [10], 0.519; in assay [11], 1.52; in assay [15] it was 2.8; in assay [17], 0.182. In addition, the composite z-score in assay [18] stood at 0.406; in assay [19], 1.08; in assay [20], 0.225. Besides, the z-score in assay [8] is -3.84 (inactive); in assay [12], 0.189 (inactive); in [13], 0.0239 (inactive); in assay [14] it was -0.477 (inactive); in [16], 0.47 (inactive).
Consider `NCCCCCNC(=O)[C@@H]1C[C@@H]2C(=O)N[C@@H](CCCCN)C(=O)N2[C@@H]1c1cccc(OCCO)c1`, for which the composite z-score was 0.0523 in assay [1]; 0.329 in [2]; -0.0037 in assay [3]; -0.202 in [4]; -0.254 in assay [5]; 2.11 in assay [6]. For the same compound, the composite z-score in [7] is 0.969; in assay [9] it was -0.413; in assay [10], 0.0497; in assay [11], 0.61; in assay [15] it was 0.557; in assay [17], 0.119. Also, the figures for the composite z-score in [18], in assay [19] and in assay [20] were 0.878, 0.702 and -0.0306, respectively. Besides, the z-score in assay [8] is -0.697 (inactive); in [12], 0.656 (inactive); in assay [13], 0.212 (inactive); in assay [14], -0.0182 (inactive); in assay [16], 0.767 (inactive).
